SARS PLpro yeast: qHTS of Yeast-based Assay for SARS-CoV PLP. S. cerevisiae expressing SARS-CoV PLpro, growth rescue. 330,000 tested, 0.19% active. Potency, µM (top dose mostly 32.9 µM), for inactives: top-dose activity, positive = growth rescue, actives largely listed as activators; calls by dose curve; further: potency means the concentration at half of the fitted maximal effect; 0% is about no effect; nearly all actives have a fitted effect of over 55% in size
Shiga toxin inh: A qHTS for Small Molecule Inhibitors of Shiga Toxin; Vero cells, Shiga toxin protein synthesis inhibition reporter; inhibition, % at 38.7 µM; 290,000 tested, 9.2% active; in the data active means inhibition mostly above about 28%, no sharp cut-off; inactive means mostly below about 43%; further: 0% is about no effect
NS1 inh: qHTS Assay for Inhibitors of Influenza NS1 Protein Function. Potency, µM (titrated, usually from 46.1 µM), for the others: at the top dose activity, positive = more growth. 270,000 tested, 0.4% active; calls by dose curve; further: potency means the concentration at half of the fitted maximal effect; actives are rising curves; nearly all actives have a fitted effect of over 50% in size
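Read-out: OD600 growth recovery of NS1-expressing budding yeast. Cells grown overnight at 30C in -URA glucose medium, washed, resuspended and diluted 1:100 in 2% galactose assay medium, pH 6.0. Same strain lacking NS1 served as positive control.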
Cycloheximide cs: Cycloheximide Counterscreen for Small Molecule Inhibitors of Shiga Toxin; cell reporter, cycloheximide protein synthesis inhibition counterscreen; max response, %; 300,000 tested, 12% active; AID 2314, 2010; in the data active means max response mostly above about 13%, no sharp cut-off; inactive means mostly below about 14%; further: read at 38.3 µM for the half of the compounds with a filed dose; 0% is about no effect
Pf growth 48h: Primary qHTS for delayed death inhibitors of the malarial parasite plastid, 48 hour incubation; P. falciparum luciferase growth in erythrocytes, 48 h; Potency, µM (highest dose often 28.7 µM), inactives show at the top dose activity change, negative = inhibition, usual class: inhibitors; 310,000 tested, 5.9% active; AID 504832, 2011; further: potency means the concentration at half of the fitted maximal effect; on the % scale 0 is the no-effect control and ±100 the full control effect
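Growth was read as firefly luciferase luminescence after a 48 h, 37 C, 5% CO2 exposure of compounds to reporter-bearing P. falciparum cultures (0.1% parasitemia, 2% hematocrit final) in Albumax-supplemented RPMI 1640.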
Pf growth 96h: Primary qHTS for delayed death inhibitors of the malarial parasite plastid, 96 hour incubation; 320,000 tested, 6.9% active; AID 504834, 2011; P. falciparum luciferase reporter growth, 96 h; Potency, µM (titrated, usually from 28.7 µM), for the others: at the top dose activity change, negative = inhibition, most hits filed as inhibitors; further: potency means the concentration at half of the fitted maximal effect; on the % scale 0 is the no-effect control and ±100 the full control effect
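Erythrocytes infected with luciferase-expressing P. falciparum were dispensed at 2% hematocrit and 0.05% parasitemia (final), then incubated with compounds 96 hours at 37 C in 5% CO2. Luminescence after detection reagent addition reported growth.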
Active calls of the source: *; i = inactive; ? = inconclusive; . = no result given; + = active, no number; ! = a repeat was not active. Most compounds without a hit are left out; they make up all but 21% or so of the library. Unless noted, the call rests on the fitted dose curve; in most records, active means well fitted inhibition curve with a large enough effect; inconclusive means small, poorly fitted or top-dose-only effect, or another doubt; inactive means no such curve, though single readings can be large or run the other way.

SMILES | SARS PLpro yeast | Shiga toxin inh | NS1 inh | Cycloheximide cs | Pf growth 48h | Pf growth 96h
Cc1nc2sccn2c(=O)c1S(=O)(=O)N1CCN(c2cccc(C(F)(F)F)c2)CC1 | -10% | -3 | -30% | 1 | ? | 10µM*
CCCN1CCC(=O)N(CCSc2ccc(NC(C)=O)cc2)CC1 | -1% | 108*! | 9% | 64*! | 141% | 14%
CC(CCc1ccccc1)NC(=O)COC(=O)c1ccc(NC(=O)CC#N)cc1 (stereo not given) | 2% | -2 | 4% | -7 | 12µM* | ?
COc1ccc(C2=NOC(CNC(=S)N3CCOCC3)C2)cc1 (stereo not given) | 1% | 57* | 1% | 34* | 67% | 154%
O=C(OCC1CC(c2ccccc2)=NO1)c1ccco1 (stereo not given) | -6% | 93* | 2% | 54* | 16% | 33%
CC(=O)CN1C(=O)NC(c2ccccc2)(c2ccccc2)C1=O | -2% | 4 | 1% | -1 | 19% | 18%
CCCCc1c(O)nc(SCC(=O)c2ccccc2)n(-c2ccccc2)c1=O | 1% | 38 | 1% | 13 | 10% | 31%
Fc1ccc(Nc2nc(NCc3ccco3)c3ccccc3n2)cc1 | -3% | 67* | -51% | 30* | 0.37µM* | ?
COC(=O)C1=CO[C@@H](O[C@@H]2O[C@H](CO)[C@@H](O)[C@H](O)[C@H]2O)C2C1C=C[C@@]2(O)CO (stereo not given in full) | -12% | . | . | . | . | .
O=C1C[C@@H](c2ccc(O)c(O)c2)Oc2cc(O[C@H]3O[C@@H](CO)[C@H](O)[C@@H](O)[C@@H]3O)cc(O)c21 | . | -7 | . | 7 | . | .
Cc1ccc(S(=O)(=O)N2CCCCC2)cc1NC(=O)c1ccccn1 | -3% | -6 | -4% | -2 | 0% | 0%
C(=N\Nc1nn[nH]n1)/c1ccccc1 | 17% | -7 | -7% | -3 | . | 13%
Cc1cc(-c2nn(-c3ccccc3F)cc2CN2CCC(O)CC2)c(C)s1 | -2% | -5 | -1% | -3 | ? | ?
Cc1ccc(-n2cc(C(=O)c3cc(Cl)ccc3O)cc(C#N)c2=O)cc1 | -62% | 3 | -48% | -1 | 3.3µM* | ?
CCNc1nc(NCC)nc(OCCOC(=O)c2ccccc2)n1 | 0% | 25 | -13% | 6 | -17% | ?
C[n+]1c(-c2ccccc2)cc(-c2ccc(Cl)cc2)cc1-c1ccccc1 | -4% | 13 | -7% | 12 | 1.7µM* | ?
Nc1cc(Cl)ccc1Oc1ccc2ccccc2c1 | -27% | 41* | -12% | 34* | . | -10%
COc1ccc(CNC(=O)OCc2nccnc2C(=O)Nc2ccc(Br)cn2)cc1 | -1% | 30 | 2% | 8 | 44% | ?
CC(C)ON(C(C(=O)NO)C(C)C)S(=O)(=O)c1ccc(-c2ccccc2)cc1 (stereo not given) | . | 33 | . | -4 | . | .
CC(C)c1ccc(/C=C(/C#N)c2nnc(NC(=O)c3ccccc3)s2)cc1 | 8% | -15 | 17% | -5 | 56% | 44%
NC(=O)c1ccsc1NC(=O)COC(=O)c1ccccc1NCc1ccco1 | -4% | 107* | -7% | 33* | 55% | ?
CCN(CCCNS(=O)(=O)c1ccc2c(c1)CCN2C(C)=O)c1cccc(C)c1 | 2% | 21 | -11% | 7 | . | ?
N#C/C(=C\c1cccc([N+](=O)[O-])c1)C(=O)NCc1cccnc1 | -20% | 4 | 7% | -1 | 7% | 6.6µM*
COc1cc(NC(=S)NC(=O)c2cc(C)cc(C)c2)ccc1NC(=O)c1cccs1 | -10% | 3 | 26% | 7 | ? | 2.9µM*
COc1ccc(-c2nnc(N(C)C(=O)C3CCCO3)s2)cc1 (stereo not given) | -11% | + | -2% | 26* | 125% | -7%
SMILES | SARS PLpro yeast | Shiga toxin inh | NS1 inh | Cycloheximide cs | Pf growth 48h | Pf growth 96h
Cc1ccc(NC(=O)CNc2ccc(OC(C)C)cc2)c(C)c1 | 1% | 19 | -36% | -1 | ? | 13µM*
COc1ccc([N+](=O)[O-])cc1N(CC(=O)N1CCCCC1)S(C)(=O)=O | 2% | 18 | -2% | -2 | 8% | ?
CC1CCCCN1Cc1nc2ccccc2c(=O)[nH]1 (stereo not given) | -1% | 19 | 1% | 17 | -14% | 0.019µM*
COc1ccc(/C=C2\SC(=O)N(CCNC(=O)Cc3coc4cc(C)ccc34)C2=O)cc1OC | 11% | 19 | ? | 7 | ? | 7.4µM*
CCCOC(=O)c1ccc(S(N)(=O)=O)o1 | 6% | -10 | 1% | 1 | 9% | 7.4µM*
CCCCCCSc1ccc(-c2nc3ccc(C)cn3c2NC2CCCCC2)cc1 | -10% | . | . | . | 9.3µM* | 13µM*
Cc1ccc(S(=O)(=O)Nc2ccccc2C(N)=O)cc1 | . | 93 | 4% | 8 | 2% | ?
O=C(c1cc(C2CC2)nc2ccccc12)N1N=C(C(F)F)CC1(O)C(F)F (stereo not given) | -4% | -10 | -8% | 0 | -6% | ?
Cc1nn(-c2cccc(Cl)c2)c(Cl)c1/C=N/NC(=O)c1cccs1 | 9% | 58* | 2% | 29* | 10µM* | ?
O=c1cc(-c2ccccc2)nc2n1Cc1ccccc1-2 | -7% | 3 | -90% | 2 | . | 4%
COc1ccc(C(O)(C(C)C)C(CN2CCOCC2)c2ccccc2)cc1 (stereo not given) | -1% | -2 | -7% | -4 | ? | 0%
Cc1ccc(C(=O)OC(C)CN2CCN(C)CC2)cc1 (stereo not given) | 0% | 48* | -4% | 17* | 9% | -2%
CN(C)C(CNC(=O)c1ccc(S(=O)(=O)N(C)C)cc1)Cc1ccccc1 (stereo not given) | 2% | -12 | . | 7 | -7% | -28%
CCN1/C(=C2\OC(=S)N(C)C2=O)Sc2ccccc21 | 9% | 40* | 6% | 14* | 34% | 21%
Cc1[nH]c(=O)[nH]c(=O)c1/C=N/NC(=O)CCCCCNC(=O)OC(C)(C)C | 1% | 15 | 4% | -1 | 39% | ?
CN(Cc1nc2ccccc2c(=O)[nH]1)C(=O)c1ccccc1OCc1ccc(Cl)cc1 | -6% | . | . | . | ? | -14%
C=CCNC(=S)/N=c1/ccccn1CCC | -1% | -32 | -11% | -2 | 0% | -2%
N#C/C(=C\c1cccc([N+](=O)[O-])c1)C(=O)Nc1cccnc1 | 1% | 3 | . | -7 | -5% | -9%
S=c1sc(SCCOc2ccccc2)nn1-c1ccccc1 | -15% | -5 | -6% | -3 | 8% | 12%
Cc1ccc(NC(=O)C(=O)NCc2ccncc2)cc1 | 1% | 29 | . | 23 | 38% | 29%
c1ccc2oc(NC3=NCN(C4CCCCC4)CN3)nc2c1 | -1% | 18 | -17% | 20* | 88% | 92%
CC1=NN(C(N)=S)C(=O)C1N=Nc1cccc(C(=O)O)c1 (stereo not given) | -2% | 10 | 17% | 0 | 64% | 125%
COc1cc(C2c3c(oc4c(C)cc(C)cc4c3=O)C(=O)N2Cc2cccnc2)cc(OC)c1OC (stereo not given) | . | . | -17% | . | . | .
O=c1[nH]c(-c2ccc(O)cc2)nc2scc(-c3cccs3)c12 | -2% | 108* | 3% | 80* | 36% | 2%
Cc1ccc2c(n1)CC(C)(C)CC2=O | 3% | -14 | -7% | -4 | 3% | 38%
Nc1cc(-c2ccccc2)c[nH]c1=O | . | 25 | . | 4 | . | .
Cc1csc(NC(=O)c2oc3ccccc3c2C)n1 | -8% | . | . | . | 56% | 14%

High-throughput results: PubChem BioAssay, National Center for Advancing Translational Sciences (NCATS)
